PLAP activator – activators of human placental alkaline phosphatase; activation fold at 20 µM; AID 696; purified PLAP enzyme, luminescent substrate read-out; hits give high values; P05187; 96,000 tested, 1.2% active; in the data active = activation fold above about 2
CYP2C19 inhib – inhibitors of human CYP2C19 | P33261 | CYP2C19 Supersomes, luciferin-H EGE luminescence, 30 min | inhibition, % at 5 µM | 96,000 tested, 21% active;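 active = CYP2C19 inhibition above a set limit at 5 µM in the primary screen, cut at about 50% in these data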;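 note: plate controls were negative control wells for no effect and 2.5 mM tranylcypromine positive control for full effect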
Target sequence (P33261 whole entry, looked up): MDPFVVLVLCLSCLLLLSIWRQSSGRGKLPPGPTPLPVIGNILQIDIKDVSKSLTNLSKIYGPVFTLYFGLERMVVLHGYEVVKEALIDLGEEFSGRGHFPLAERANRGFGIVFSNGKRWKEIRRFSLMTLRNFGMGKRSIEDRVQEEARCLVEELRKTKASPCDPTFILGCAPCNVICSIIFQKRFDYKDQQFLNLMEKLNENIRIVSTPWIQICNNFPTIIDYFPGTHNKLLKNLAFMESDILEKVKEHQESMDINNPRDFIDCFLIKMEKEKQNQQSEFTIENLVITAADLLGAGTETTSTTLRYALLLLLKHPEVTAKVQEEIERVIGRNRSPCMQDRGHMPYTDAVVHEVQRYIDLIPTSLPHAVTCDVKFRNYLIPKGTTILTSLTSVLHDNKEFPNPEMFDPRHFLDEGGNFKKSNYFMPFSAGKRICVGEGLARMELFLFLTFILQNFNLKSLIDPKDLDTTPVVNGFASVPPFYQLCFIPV
CYP2C9 inhib – human CYP2C9 inhibition; 96,000 tested, 20% active; P11712; inhibition, % at 5 µM; CYP2C9 Supersomes, luciferin-H conversion, luminescence; AID 777;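 active = blocking of liver enzyme CYP2C9 beyond about 50% at 5 µM, limit read from the data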
CYP2C19 activ – increases human CYP2C19 enzyme activity; activation factor at 5 µM; P33261; AID 1025; 96,000 tested, under 10 active; recombinant CYP2C19, luciferin-H EGE luminescence; hits give high values; 0 = fully inhibited enzyme, 1 = untreated enzyme;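 active = activation factor of at least 2 at 5 µM in the primary screen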;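 note: 0 = wells with 2.5 mM tranylcypromine and 1 = vehicle-only wells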
CYP2C9 activ – activators of human CYP2C9 | recombinant CYP2C9, luciferin-H conversion, luminescence; hits give high values; factor 1 = untreated enzyme, 0 = blocked | 96,000 tested, 1.4% active | activation factor at 5 µM;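 active = activation factor of 2 or more for CYP2C9 at a 5 µM dose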;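 note: 0 = sulfaphenazole-blocked wells and 1 = vehicle-only wells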
* marks the source's active call; other numbers are inactive results. Hits are enriched below; roughly 31% of the tested compounds scored in any of these assays.

SMILES	PLAP activator	CYP2C19 inhib	CYP2C9 inhib	CYP2C19 activ	CYP2C9 activ
COCCN(CC(=O)NCc1ccc(F)cc1)C(=O)CCC(=O)Nc1ccccn1	1.2	0	-2	1	1
COc1ccc(-c2ccnc3nc(-n4cccc4)nn23)cc1	1	26	51*	0.7	0.5
Cc1ccc2nc(SCc3nnc(-c4ccccc4Br)o3)[nH]c2c1	1.6	83*	75*	0.2	0.3
COc1ccc(S(=O)(=O)Nc2ccccc2C(=O)NCc2ccco2)cc1Br	1.5	34	51*	0.7	0.5
O=C(CN1CCC(NC(=O)Cc2ccccc2)CC1)Nc1cccc2ccccc12	1.2	33	23	0.7	0.8
COCCCn1c2nc3ccccc3nc2c2c(=O)n(Cc3ccc(Cl)cc3)cnc21	1.3	96*	12	0	0.9
COc1cc(Cl)c(C)cc1NC(=O)COC(=O)c1cnc(C)cn1	0.9	57*	19	0.4	0.8
Cc1ccc(NS(=O)(=O)c2cc(C(=O)NCc3ccccn3)ccc2Cl)cc1	1.1	73*	55*	0.3	0.5
O=C1c2ccccc2S(=O)(=O)N1CC(O)COc1ccc(Cl)cc1 (configuration not stated)	1.1	100*	67*	0	0.3
CCOc1cccc(N2C(=O)CC(N(CCc3ccc(OC)c(OC)c3)C(=O)CC)C2=O)c1 (configuration not stated)	1.4	11	27	0.9	0.7
O=C(c1cc(-c2ccc(O)cc2)on1)N1CCc2ccccc2C1	1.3	82*	5	0.2	1
COc1ccc(NC(=O)C2CCCN(S(=O)(=O)c3cccs3)C2)cc1OC (configuration not stated)	0.8	24	31	0.8	0.7
CC(C)(C)C(=O)Nc1c2c(nc3c1CCC3)CCCC2	1.2	1	1	1	1
Cc1ccccc1-c1nc(CN2CCC(C(=O)NCc3cccs3)CC2)c(C)o1	2.6*	31	42	0.7	0.6
Cc1nc2ccccc2c(=O)n1NCc1cc(Br)cs1	0.9	42	19	0.6	0.8
COCc1cc(Sc2cccc(Cl)c2Cl)nc(-c2ccccc2)n1	1	6	22	0.9	0.8
Cc1ccc(-n2c(-c3cccnc3)n[nH]c2=S)c(C)c1	0.8	3	-1	1	1
Cc1cc(NC(=O)CCC(=O)N(Cc2ccco2)C2(C(=O)NC3CCCCC3)CCN(C)CC2)no1	1.6	74*	11	0.3	0.9
CC(C)(C)NC1=CC(=O)OC12CCCCC2	0.9	-8	-4	1.1	1
Cc1ccc(C(=O)Nc2cccc(C(=O)NCc3ccccc3)c2)o1	0.9	52*	88*	0.5	0.1
Cc1coc2c(C)c3oc(=O)c4c(c3cc12)CCCC4	0.9	42	47	0.6	0.5
CCOc1ccccc1N1CCN(S(=O)(=O)c2cccs2)CC1	1.2	93*	91*	0.1	0.1
Cc1nnc(SCC(=O)NCCN2C(=O)CSC2=O)s1	0.9	-1	-6	1	1.1
Cc1nnc(N2CCOCC2)c2ccccc12	0.9	-7	-8	1.1	1.1
c1ccc2c(Cn3nnc4ccccc43)cccc2c1	1	26	-147	0.7	2.5*
SMILES	PLAP activator	CYP2C19 inhib	CYP2C9 inhib	CYP2C19 activ	CYP2C9 activ
O=C1c2cccnc2C(=O)N1C1CCCCC1	0.9	11	13	0.9	0.9
O=C(COc1cc(O)c2c(=O)cc(-c3ccccc3)oc2c1)c1ccc(F)cc1	0.9	8	40	0.9	0.6
N#CCCCSc1nnc(-c2ccc(Cl)cc2)n1-c1ccccc1	1	34	50*	0.7	0.5
CC(=O)Nc1ccc(OCC(O)CN2CCN(S(=O)(=O)c3ccc(NC(C)=O)cc3)CC2)cc1 (configuration not stated)	1.6	25	70*	0.7	0.3
CCOc1ccccc1CNC(=O)c1cc2oc3ccccc3c2n1CC	1.1	66*	-11	0.3	1.1
Cc1cc(C)cc(Oc2ccc(N)cc2)c1	0.9	82*	-77	0.2	1.8
CCCC(C(=O)NC1CCCC1)N(C(=O)Cn1nnc(-c2ccc(C)o2)n1)c1ccccc1OC (configuration not stated)	1.8	88*	81*	0.1	0.2
CC(C(=O)O)C1SC(=O)NC1=O (configuration not stated)	1.2	-15	1	1.2	1
O=C(CC1=NC2(CCCC2)Cc2ccccc21)N1CCOCC1	1.2	18	19	0.8	0.8
O=C(NCN1C(=O)C2C3C=CC(C3)C2C1=O)Nc1cccnc1 (configuration not stated)	1.1	6	-1	0.9	1
COC(=O)c1sc2nc(CSc3nc4ccc(C)cc4[nH]3)[nH]c(=O)c2c1C	2*	9	44	0.9	0.6
Cc1cccn2c(/C=N/OCc3cccc(F)c3)c(-c3ccc(Cl)cc3)nc12	1.1	-1	7	1	0.9
Cc1cc2cc(CN(CCCO)S(=O)(=O)c3cccc4nsnc34)c(=O)[nH]c2cc1C	1.6	3	93*	1	0.1
Cc1cc(NC(=O)CN2CCCCC2C)no1 (configuration not stated)	1	6	-7	0.9	1.1
Cc1ccc(N(CC(=O)NC2CC3CCC2C3)S(C)(=O)=O)cc1C (configuration not stated)	1.4	73*	10	0.3	0.9
COc1ccc2c(c1)CC/C(=C\c1ccc(OC)c(Cn3nc(C)cc3C)c1)C2=O	1.3	87*	49	0.1	0.5
Cc1oc2cc3oc(=O)c4c(c3cc2c1C)CCC4	1	63*	-4	0.4	1
Cc1cc(=O)oc2cc(OCC(O)CN3CCc4ccccc4C3)ccc12 (configuration not stated)	1.5	65*	100*	0.4	0
O=C(CC(c1ccco1)C1CCCCC1=O)c1ccccc1 (configuration not stated)	1.4	62*	74*	0.4	0.3
COC(=O)c1nc2cc3c(cc2c(C)c1C(=O)OC)OCO3	1	8	9	0.9	0.9
C=CCn1c(=S)[nH]c2ccc(Br)cc2c1=O	1	62*	38	0.4	0.6
CCN(CC)S(=O)(=O)c1cccc(NC(=O)Nc2cccc(C(F)(F)F)c2)c1	0.9	10	45	0.9	0.5
O=S(=O)(NCc1ccc2c(c1)OCO2)c1ccc2c(c1)oc1ccccc12	0.9	-1	23	1	0.8
O=C(NCCCN1CCc2ccccc2C1)C1CCN(S(=O)(=O)N2CCCC2)CC1	1.2	12	10	0.9	0.9
Cc1ccc(C)c(Cc2c(C)nc3c(C(=O)NCc4ccc5c(c4)OCO5)cnn3c2C)c1	1.4	43	87*	0.6	0.1
Cc1ccc(NS(=O)(=O)c2cc(C(=O)N3CCN(C)CC3)ccc2C)cc1	1.1	10	21	0.9	0.8
COc1cc(CNC(=O)c2ccc(Cn3nc(C)c(Cl)c3C)o2)cc(OC)c1	0.9	62*	-21	0.4	1.2
CCOc1ccc(Nc2nc3c(c(=O)[nH]2)CCCC3)cc1	1	-11	-8	1.1	1.1
Cc1ccc(CNc2oc(-c3cccs3)nc2C#N)cc1	0.8	15	78*	0.9	0.2

Screens as filed in PubChem BioAssay.
